Source: PubChem BioAssay (DiRusso Lab, Biochemistry Department, University of Nebraska)
Many of the other results were omitted from the sample, so hits are more common in it than they were.
Algae TAG accum: increases triacylglycerol in Chlamydomonas reinhardtii; Chlamydomonas reinhardtii TAG, Nile Red fluorescence, 72 h; calls only at 10 µM (by protocol); actives 0.84% (n = 44,000); AID 1159537; call rule not given here;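 also: hits raise Nile Red signal meaning more stored TAG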
Calls only; – = inactive; + = active, no number.

SMILES	Algae TAG accum
COc1ccc(CN2CCN(Cc3ccc([N+](=O)[O-])cc3)CC2)cc1OC	+
O=[N+]([O-])c1ccc(CN2CCN(C3CC4CCC3C4)CC2)cc1 (stereo not given)	+
CC(C)CN1CCC(C(=O)N2CCN(c3ccccc3F)CC2)CC1	–
Cc1cc(OCC(O)CN2CCN(CCO)CC2)ccc1C(C)C (stereo not given)	+
O=C(CSc1nnc2c(n1)[nH]c1ccccc12)c1ccc(F)cc1	–
CC1(C)Cc2ccccc2C(=NCCC(=O)O)N1	–
CCN(CC)S(=O)(=O)c1cccc(C(=O)Nc2cccc([N+](=O)[O-])c2)c1	–
CCN(CC)CC#CC(O)c1ccccc1 (stereo not given)	–
O=C(Nc1ccc(Br)cc1)c1ccccc1Cl	+
Cc1cccc(C(=O)NCC(C)CN(C)C)c1 (stereo not given)	–
CC(CNC(=O)c1ccc(F)cc1)CN(C)C (stereo not given)	–
CC(=O)c1ccc(NC(=O)CCCOc2ccc(Cl)cc2)cc1	–
O=C(Nc1ccc2[nH]c(=O)[nH]c2c1)c1cccc(F)c1	–
Cc1ccc(OCCN2CCCC2)cc1C	–
CN1CCCc2c(O)cccc21	–
CC1CCN(C(=O)C2CCN(S(=O)(=O)c3ccccc3[N+](=O)[O-])CC2)CC1	–
COc1ccccc1N(CC(=O)Nc1ccc(F)cc1)S(=O)(=O)c1ccc(C)cc1	–
CCN1CCN(Cc2ccc(-c3ccccc3[N+](=O)[O-])o2)CC1	–
CCN(CC)C(=O)C1CCCN(Cc2ccc(Cl)cc2)C1 (stereo not given)	–
COc1cccc(N2CCN(C3CCC(C)C3)CC2)c1 (stereo not given)	–
CC1CCc2c(sc(NC(=O)CCc3ccccc3)c2C(N)=O)C1 (stereo not given)	–
O=C(Nc1ccccc1-c1nc2ccccc2s1)c1ccccc1F	–
CN(CC(O)COc1ccc(Br)cc1)C1CCCCC1 (stereo not given)	+
CCc1ccc(NC(=O)CSc2nnc(-c3ccco3)n2C)cc1	–
C=CCn1c(SCC(=O)O)nnc1-c1ccc(OC)cc1	–
SMILES	Algae TAG accum
CC(=O)c1cccc(N2Cc3ccccc3C2)c1	–
Cc1cc(C)c(NC(=O)COc2ccccc2[N+](=O)[O-])c(C)c1	+
NNC(=O)CSc1nc2ccccc2n1Cc1ccccc1	–
c1coc(CN2CCN(C3CC4CCC3C4)CC2)c1 (stereo not given)	–
O=C(C1CCN(CC2CCCCC2)CC1)N1CCN(c2ccccc2)CC1	–
CC1(C)Cc2ccccc2C(CC#N)=N1	–
CC1CCCN(CCCOc2ccc([N+](=O)[O-])cc2)C1 (stereo not given)	–
Clc1ccc(OCCCN2CCOCC2)cc1	–
CC(C)(Oc1ccc(Cl)cc1)C(=O)Nc1ccc(Br)cc1F	+
Cc1ccccc1OCCCN1CCOCC1	–
CSc1ccc(CN2CCSCC2)cc1	+
c1ccc(CN2CCC(N3CCN(Cc4ccco4)CC3)CC2)cc1	–
C=CCNCC(=O)NC12CC3CC(CC(C3)C1)C2	+
CN(C(=O)C(c1ccccc1)c1ccccc1)c1ccccc1	–
C=CCN1C(=O)C(=O)c2cc(Br)ccc21	+
CC(C)NCC(=O)NC12CC3CC(CC(C3)C1)C2	+
O=C(Nc1ccc(F)c(F)c1)c1ccc2c(c1)OCO2	–
Cc1c(NC(=O)c2ccccc2-c2ccccc2C(=O)O)c(=O)n(-c2ccccc2)n1C	–
O=C(CN1C(=O)c2ccccc2C1=O)Nc1cccc(F)c1	–
CC1CCC(N2CCN(c3ncccn3)CC2)C1 (stereo not given)	–
O=C(Nc1ccc(Cl)cc1F)c1c(F)c(F)c(F)c(F)c1F	+
Cc1ccc(OCC(=O)Nc2cc(Cl)ccc2Cl)cc1	–
O=C(Nc1ccc2oc(-c3cccnc3)nc2c1)c1ccncc1	–
O=C(Nc1ccc(Cc2ccncc2)cc1)c1cc(Br)ccc1Cl	+
COc1cc2c(cc1OC)CN(C1CCN(Cc3ccccc3)CC1)CC2	–
SMILES	Algae TAG accum
O=C(O)c1ccc2c(c1)C(=O)N(NC(=O)c1ccncc1)C2=O	–
CCOc1ccccc1C(=O)Nc1ccc(NC(=O)c2ccccc2OCC)cc1	–
CCN1CCN(C2CCC(C)CC2)CC1 (stereo not given)	+
C=C(C)CN(CC)C(=O)C1CCN(CC2CC=CCC2)CC1 (stereo not given)	+
Cc1ccc(OCCCCN2CCCCC2)cc1	–
O=S(=O)(c1ccc(F)cc1)N1CCCN(S(=O)(=O)c2ccc(F)cc2)CC1	–
Cc1cc(C)nc(NC(=O)Cn2cnc3c2c(=O)n(C)c(=O)n3C)n1	–
CC(=O)c1cccc(NC(=O)COc2c(C)cc(C)cc2C)c1	–
CC(=O)c1cccc(NC(=O)c2cc(Br)ccc2Cl)c1	–
O=[N+]([O-])c1ccc(N2CCN(Cc3ccncc3)CC2)cc1	–
